# Assay outcomes: PubChem, National Center for Advancing Translational Sciences (NCATS)
# Sampled rows, rich in hits. Any-hit rate of the full collection: about 8.3%.
# FMDV antiviral: foot and mouth disease virus antiviral activity; FMDV antiviral cell-based qHTS; 410,000 tested, 1.2% active; AID 1159524; Potency, µM (highest dose often 57.9 µM), without a hit: at the top dose activity change, negative = inhibition, usual class: inhibitors; calls by dose curve; tested in HEK293T cells; further: read-out not given here; potency means the concentration at half of the fitted maximal effect; nearly all actives have a fitted effect of over 45% in size
# Marburg entry inh: inhibitors of Marburg virus binding or cell entry. Marburg virus pseudotyped entry inhibition, cell reporter. Potency, µM (highest dose often 37.8 µM), for inactives: top-dose activity change, negative = inhibition, actives largely listed as inhibitors. 300,000 tested, 1.8% active. AID 540276; calls by dose curve; tested in HEK293 cells; further: potency means the concentration at half of the fitted maximal effect
# Lassa entry inh: blocks Lassa virus binding to or entry into cells; Lassa virus pseudotype entry inhibition, cell reporter; AID 540256; Potency, µM (highest dose often 37.9 µM), for the others: top-dose activity change, negative = inhibition, usual class: inhibitors; 300,000 tested, 1.2% active; calls by dose curve; tested in HEK293 cells; further: potency means the concentration at half of the fitted maximal effect; nearly all actives have a fitted effect of over 50% in size
# FBPA Giardia inh: blocks Giardia fructose-bisphosphate aldolase activity; purified Giardia FBPA; 290,000 tested, 0.71% active; Potency, µM (highest dose often 59.6 µM), for the others: at the top dose activity, negative = inhibition, usual class: inhibitors; A8B2U2; AID 2451; further: potency means the concentration at half of the fitted maximal effect; nearly all actives have a fitted effect of over 55% in size
# Target sequence (A8B2U2 whole entry, looked up): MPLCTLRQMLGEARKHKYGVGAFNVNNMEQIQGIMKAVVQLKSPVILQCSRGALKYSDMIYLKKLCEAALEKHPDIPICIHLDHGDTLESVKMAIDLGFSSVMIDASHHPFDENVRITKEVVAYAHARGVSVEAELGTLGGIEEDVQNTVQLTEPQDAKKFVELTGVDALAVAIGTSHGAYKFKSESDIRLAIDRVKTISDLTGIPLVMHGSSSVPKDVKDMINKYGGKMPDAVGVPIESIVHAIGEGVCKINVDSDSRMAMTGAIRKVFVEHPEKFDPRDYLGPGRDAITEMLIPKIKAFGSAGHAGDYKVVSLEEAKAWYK
#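 40 nM FBPA preincubated 10 min at RT with compound (up to 57.5 uM final), then substrate plus GAPDH/TPI/NAD/arsenate coupling and diaphorase/resazurin added. Fluorescence read after 20 min at RT, 525/598 nm.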
# HCV inhibitor: inhibitors of hepatitis C virus infection | Potency, µM (highest dose often 41.8 µM), for the others: at the top dose activity change, negative = inhibition, most hits filed as inhibitors | Huh7.5.1 HCVcc-Cre infection, luciferase reporter, 44 h | 340,000 tested, 3.4% active; further: potency means the concentration at half of the fitted maximal effect
#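 Cells (1,000/well) were plated 4 h before compound, then infected with HCVcc-Cre virus (~0.5 moi). After 44 h further culture, infection was read as luciferase luminescence following a 15 min substrate incubation at room temperature.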
# HCMV antiviral: blocks human cytomegalovirus replication. HFF cells, HCMV-luciferase reporter, 72 h; stronger effect = lower value. activity change, negative = inhibition, % at 57.5 µM. 410,000 tested, 4.5% active. AID 1259415; in the data active means activity change below about -60%; inconclusive means no clear call, values can overlap the other calls; inactive means above about -39%
#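 Two compound doses tested in HFFs infected with HCMV-luciferase, MOI 1 PFU/cell, 72 h at 37C. Lysate luminescence read with OneGlo; data normalized against buffer-only and 10uM Salinomycin inhibitor controls.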
# * = called active by the depositor; ? = inconclusive; . = no result given; ! = repeats disagree; [ ] = remark or other dose. Unless noted, the call rests on the fitted dose curve; in most records, active means well fitted curve in the direction sought with a large enough effect; inconclusive means small, poorly fitted or top-dose-only effect, or another doubt; inactive means no such curve, though single readings can be large; an effect the other way counts as inactive or inconclusive. On the % scale 0 is the no-effect control and ±100 the full control effect.
SMILES,FMDV antiviral,Marburg entry inh,Lassa entry inh,FBPA Giardia inh,HCV inhibitor,HCMV antiviral
CCOC(=O)N1CCC(NC(=O)C2CCCN(Cc3nc(-c4cccc(C)c4)oc3C)C2)CC1 (centres undefined),?,?,?,2.9%,?,-73.3*
O=C(COc1ccccc1)NCC(=O)Nc1ccc(S(=O)(=O)NCc2ccco2)cc1,-16.7%,3.7%,-8.0%,0.4%,17.3%,-103.1*
COC(=O)N[C@@H](C=Cc1ccccc1)C(C(=O)OC)=C(C)NCc1ccccc1,.,-22.2%[14.2 µM],.,.,.,.
Cc1c(O)ccc(/C=N/Nc2nc(-c3cccnc3)nc3ccccc23)c1O,41.9%,.,.,0.4%,25.1µM*,-75.2*
COc1ccccc1C1CN(CC(=O)N[C@H]2CCCCNC2=O)Cc2ccccc2O1 (some centres undefined),-6.4%,.,.,.,.,.
OCCNCc1cc(Br)ccc1OCc1ccc(Cl)cc1Cl,0.0%,11.2µM*,11.2µM*,0.5%,11.2µM*,-17.3
COC(=O)C1=C(C)NC(C)=C(C(=O)OC)C(N2C(=O)CCC2=O)C1 (centres undefined),.,.,.,.,.,-85.2*
Cc1ccc2c(c1)N(C(=O)N1CCC(C(=O)Nc3cccc(F)c3)CC1)CCO2,?,.,1.4%[46.1 µM],.,.,-16.1
NC(=O)[C@@H]1CC2(CC(c3cccc(NC(=O)COc4ccc(Cl)cc4)c3)=NO2)CN1C(=O)COc1ccc(Cl)cc1 (some centres undefined),0.0%,.,.,1.0%,10µM*,-18.2
Cc1cccnc1NC(=O)c1ccccc1-c1ccccc1C(=O)Nc1ncccc1C,-3.6%,3.7%,7.31µM*,2.7%,10.7%,-7.4
COc1ccccc1C(CC(=O)Nc1ccc(C)c(C)c1)c1ccc(OC(C)C)cc1 (centres undefined),-28.4%,?,-5.7%,5.7%,?,-60.7*
COc1ccccc1C(CCNCc1ccc(N(C)C)cc1)c1ccc(OC(C)C)cc1 (centres undefined),?,.,.,5.4%,?,-100.7*
COc1ccc(NC(=O)CN(C)C(=O)CSC(c2ccccc2)c2ccccc2)cc1,-21.9%,.,.,.,12.6µM*,?
COc1ccc(/C=C/c2cc(C(F)(F)F)[nH]c(=O)n2)cc1OC,?,10.2%[46.1 µM],?,1.9%,-8.5%,-94.5*
Nc1ccc2ccc3cccc[n+]3c2c1,-9.3%,-14.4%[46.1 µM],-10.4%[46.1 µM],-23.5%,7.08µM*,-24.7
CCOc1cc(/C=C/c2nc3ccccc3c(=O)[nH]2)ccc1O,0.0%,.,.,?,-17.3%,109.5
CCn1ccc2cc(S(=O)(=O)N3CCC(C(=O)NCc4ccc(OC)cc4)CC3)ccc21,-2.8%,.,-5.1%[46.1 µM],.,.,16.5
C#CCNC[C@@H]1CSCCS(=O)(=O)N1,.,.,-2.8%[46.1 µM],.,.,6.5
Cc1cccc(-c2nc(CN3CCCC(C(=O)NC4CCC(C)CC4)C3)c(C)o2)c1 (centres undefined),-21.5%,?,-18.3%,5.0%,-25.5%,-6.0
CC(/C=N/c1ccccn1)=N\c1ccccn1,.,.,.,.,.,-20.1
CCOC(=O)c1c(-c2ccccc2Cl)cn2ccccc12,-6.3%,?,13µM*,-12.4%,?,?
COc1ccc(/C=N/NC(=O)Cc2cccs2)cc1,82.8%,.,.,0.6%,7.9%,78.8
CCOC(=O)/C(=N\O)C1=NC(C)(C)Cc2ccccc21,-4.2%,?,0.3%,-2.9%,30.7%,21.0
N#Cc1c2n(c3c(=O)n(Cc4ccccc4Cl)cnc13)CCCC2,-1.5%,?,?,6.8%,11.2µM*,-31.2
Cc1ccccc1-n1c(SCC(=O)Nc2ccc(Cl)cc2Cl)nc(O)cc1=O,-21.0%,-24.6%[46.1 µM],-2.1%[46.1 µM],.,.,-33.5
SMILES,FMDV antiviral,Marburg entry inh,Lassa entry inh,FBPA Giardia inh,HCV inhibitor,HCMV antiviral
c1ccc(OCCN2CCNCC2)cc1,10.9%,9.8%[46.1 µM],-1.3%[46.1 µM],.,-7.6%,8.1
Oc1ccc2ccc3[nH]cnc3c2c1,33.8%,.,.,-10.2%,-10.0%,-38.0
COc1ccc(-c2ccc3oc(-c4ccc(OC)cc4)c(C#CCO)c3c2)cc1,8.91µM*,.,.,.,?,-92.5*
CCc1ccc(NC(=O)CN2C(=O)c3ccccc3Sc3ccc(C(=O)N4CCCC4)cc32)cc1,-9.2%,.,-19.6%[46.1 µM],.,.,14.3
N=c1n(CCO)c2ccccc2n1CCOc1ccc(Cl)cc1Cl,28.2µM*,1.5%,.,-0.2%,?,-1.5
CCN(CC)CCNCC(=O)Nc1ccc(Cl)cc1C(=O)c1ccccc1,-6.5%,-21.3%,1.9%,?,-29.4%,29.6
Cc1nc(-c2ccccc2)sc1-c1nc(-c2ccncc2)ncc1S(=O)(=O)c1ccccc1,?,4.47µM*,?,2.0%,?,-81.8*
COc1cc2c(cc1OC)C(C)N(C(=O)c1cc3c(s1)-c1ccccc1OC3)CC2 (centres undefined),?,1.0%,-9.0%,-8.8%,11.2µM*,-20.0
OCCN1CCN(CC(O)COc2ccc(Cl)cc2)CC1 (centres undefined),-4.5%,19.3%,4.7%,-13.4%,-27.8%,11.7
COc1ccc(CC(=O)Nc2ccc(S(=O)(=O)N(C)C3CCN(C)CC3)cc2)cc1,-16.4%,.,.,.,0.0%,-5.3
O=C(CSc1nnc2ccc3ccccc3n12)Nc1ccccc1Cl,35.2%,4.1%[46.1 µM],10.6%[46.1 µM],.,.,-22.0
COc1cc(=O)n2c(c1C(=O)N(C)Cc1nonc1C)CCN(Cc1cccc3ccccc13)CC2,-5.4%,.,.,.,.,.
N#C/C(=C\c1ccco1)C(=O)NCc1ccccc1,15.8%,.,.,5.0%,-1.7%,.
CCCCC/C=C\C/C=C\CCCCCCCC(=O)NCCc1ccc(O)c(O)c1,.,.,.,0.3%,.,.
COc1cccc(NC(=S)N/N=C2\CC(C)(C)Oc3ccc(O)cc32)c1,?,.,.,-0.8%,9.0%,?
O=S1(=O)N[C@H](Cc2ccccc2)COc2cccc(N3CCCCC3)c21,.,.,.,.,.,-12.6
CCN(CC(=O)NCc1ccc(Cl)cc1)C(=O)CCOc1ccccc1C,-19.5%,-9.3%,-24.6%,.,?,-18.2
CC(Oc1ccc(Br)cc1)C(=O)Nc1ccc(S(=O)(=O)N(C)C2CCN(C)CC2)cc1 (centres undefined),-8.4%,?,?,.,6.31µM*,?
NC(=O)c1ccc(C(=O)N/N=C(/Cc2ccccc2)c2ccccc2)cc1,49.1%,5.7%,-24.0%,-5.6%,17.2%,.
CCn1c(/C=C/c2ccccc2Cl)nc2ccccc2c1=O,-3.2%,13.6%[46.1 µM],2.5%[46.1 µM],-4.8%,-18.0%,-78.9*
O=[N+]([O-])c1ccc(N2CCCC(C(F)(F)F)C2)c2ccncc12 (centres undefined),?,?,?,?,10µM*,-12.3
Cc1ccsc1C(=O)C1CCCN(Cc2cnc(N(C)C)s2)C1 (centres undefined),.,.,.,-9.9%,.,.
